# In PubChem BioAssay AID624267 (The Scripps Research Institute Molecular Screening Center, 2012):
# Values joined by “and” are separate entries in the source; they are usually repeats but may differ in a detail not shown here. Identical values can stand only once. Hit rate of the full screen: of about 360,000 compounds, about 1,400 (0.39%) were called active. The sample holds actives, similar compounds and a random draw of the others, so the mix is not that of the screen. No stated cut-off is given here; in the data, active means inhibition above about 21%; inactive means the rest.
# Biological target: Receptor-interacting serine/threonine-protein kinase 2 (Homo sapiens) (UniProt O43353)
# Test: inhibitors of RIPK2 association with NOD2 – fluorescence, CHO cells, BLA complementation, primary screen (AID 624267);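 further: 0% = vehicle only and 100% = reference blocker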
# Details: CHO BLA complementation NOD2-RIPK2, CCF4 ratio; at 4.98 µM; stronger effect = higher value
# Receptor-interacting serine/threonine-protein kinase 2 (Homo sapiens), sequence (O43353 whole entry, looked up): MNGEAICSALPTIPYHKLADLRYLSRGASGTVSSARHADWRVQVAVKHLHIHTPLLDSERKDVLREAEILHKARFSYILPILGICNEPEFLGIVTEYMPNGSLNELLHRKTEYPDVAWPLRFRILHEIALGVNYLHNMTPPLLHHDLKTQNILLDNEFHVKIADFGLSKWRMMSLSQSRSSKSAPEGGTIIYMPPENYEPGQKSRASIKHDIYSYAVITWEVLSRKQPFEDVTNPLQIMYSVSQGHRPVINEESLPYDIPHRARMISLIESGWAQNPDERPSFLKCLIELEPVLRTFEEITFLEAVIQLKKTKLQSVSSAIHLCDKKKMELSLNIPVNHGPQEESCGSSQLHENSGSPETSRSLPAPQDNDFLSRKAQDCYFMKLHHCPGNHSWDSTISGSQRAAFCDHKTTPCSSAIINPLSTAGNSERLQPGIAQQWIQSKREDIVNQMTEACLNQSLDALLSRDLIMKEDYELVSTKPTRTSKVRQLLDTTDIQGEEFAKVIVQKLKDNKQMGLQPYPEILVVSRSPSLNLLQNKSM
row,Compound,inhibition
1,O=C(N[C@@H](Cc1ccccc1)C(=O)OCc1ccccc1)c1nc[nH]c1C(=O)N[C@@H](Cc1ccccc1)C(=O)OCc1ccccc1,-4.2% (inactive)
2,CN(CCC(=O)Nc1cc(S(=O)(=O)N(C)C)ccc1Cl)CC(=O)Nc1ccc(F)cc1,-1.55% (inactive)
3,Nc1c(C(=O)c2cccs2)sc2nsc(SCCN3CCCCC3)c12,37.8% (active)
4,CSc1ccccc1NC(=O)c1cnc2sc(C)cn2c1=O,-0.62% (inactive)
5,O=C(NCCC1=CCCCC1)c1ccc(Cl)c([N+](=O)[O-])c1,-8.9% (inactive)
6,CCN(CC)CCCC(C)n1c2nc(=O)[nH]c(=O)c-2nc2cc(Cl)ccc21 (stereo not drawn),31.2% (active)
7,Cc1nnc(NC2=NCCCCC2)o1,-2.4% (inactive)
8,C=CCn1c(-c2ccccc2OCC)n[nH]c1=S,0.62% (inactive)
9,O=C(Cc1cccs1)Nc1ccc([N+](=O)[O-])cc1,3.09% (inactive)
10,COc1ccc(CN2CCCCC2C)cc1OC (stereo not drawn),-10.3% (inactive)
11,Cc1ccc(CS(=O)(=O)CCC(=O)NCc2ccc(F)cc2)cc1,10.2% (inactive)
12,O=C(COc1ccccc1Cl)Nc1ccc(C(=O)c2ccc(C(=O)O)cc2)cc1,2.32% (inactive)
13,O=C(O)CC(Cc1ccccc1)C(=O)Nc1ccc([N+](=O)[O-])cc1 (stereo not drawn),-1.04% (inactive)
14,CCCCn1nnnc1C1(C)CCC(=O)N1Cc1ccc(OC)c(OC)c1 (stereo not drawn),-13.3% (inactive)
15,CNC(=S)N/N=C/c1ccc(OCc2ccccc2)c(Br)c1,33.9% (active)
16,COc1ccc(-c2cnc(SCCNC(=O)c3ccc4c(c3)OCO4)[nH]2)cc1,-2.11% (inactive)
17,CCc1ccccc1N(CC(=O)N1CCN(c2ccccc2F)CC1)S(C)(=O)=O,-2.64% (inactive)
18,Cc1ccsc1-c1cc(C(=O)O)c2c(ccc3ccccc32)n1,0.09% (inactive)
19,O=C(CCc1ccccc1)NCCc1cccs1,-5.14% (inactive)
20,COc1cc2c(cc1OC)C1C(=O)c3cc(OS(C)(=O)=O)c(OC)cc3C1N(C)C2=O (stereo not drawn),3.51% (inactive)
21,O=S(=O)(c1ccc2c(c1)OCCO2)N1CCc2ccccc21,-1.2% (inactive)
22,COc1cc2nnn(-c3ccncc3)c2cc1OC,-0.06% (inactive)
23,CCCc1ccc(-c2csc(NC(=O)Cc3cccs3)n2)cc1,21.1% (active)

row,Compound,inhibition
1,COc1ccc(C)cc1NC(=S)Nc1ccccc1SC,-5.8% (inactive)
2,CC(Oc1ccccc1)C(=O)Nc1oc(-c2ccco2)c(-c2ccco2)c1C#N (stereo not drawn),-14.4% (inactive)
3,COc1cc(C=NC2CCCCC2)ccc1O,0.2% (inactive)
4,COc1cccc(C(=O)NNC(=O)/C=C/c2ccccc2)c1,-14.4% (inactive)
5,CCOc1ccc(CN2CCC(n3nccc3NC(=O)C3CC3)CC2)cc1CO,-4.91% (inactive)
6,COC(=O)c1ccc(C2NC(=O)NC(C)=C2C(=O)N(C)C)cc1 (stereo not drawn),-10% (inactive)
7,Cc1ccc(S(=O)(=O)Nc2ccc3c(c2)C(=O)N([C@H](C)CO)C[C@@H](C)[C@@H](CN(C)C(=O)Nc2cccc4ccccc24)O3)cc1,-59.7% (inactive)
8,COCCN(C(=O)CSCc1ccc(C)cc1)c1c(N)n(CC(C)C)c(=O)[nH]c1=O,-4.76% (inactive)
9,Fc1ccc(N2N=C(c3cccs3)CC2c2ccco2)c(F)c1 (stereo not drawn),-13.7% (inactive)
10,Cc1nnc(SCC(=O)NC2CCCC2)s1,-7.66% (inactive)
11,Cc1ccc(C(=O)N/N=C/c2sc(=O)n(Cc3cccc(C(=O)O)c3)c2Cl)cc1,-4.49% (inactive)
12,COc1ccc(C2=CC(c3cccc(OC)c3)n3nnnc3N2)cc1 (stereo not drawn),26.8% (active)
13,COc1cc(C)c(C(C)C)cc1S(=O)(=O)n1ccnc1,-1.8% (inactive)
14,O=C(COC(=O)c1ccccc1NC(=O)c1ccco1)Nc1ccc2c(c1)OC(F)(F)O2,-2.03% (inactive)
15,COc1ccc(-c2nc3cnccn3c2NC2CCCCC2)cc1-c1cccc(Cl)c1,27.1% (active) and 52.4% (active)
16,CC(C)N1C(=O)c2ccccc2NC(=O)C1C(=O)NCc1cccs1 (stereo not drawn),-11.7% (inactive)
17,O=C(/C=C/c1ccc(Cl)c([N+](=O)[O-])c1)c1ccc(O)cc1,28.9% (active)
18,Cc1csc(NC(=O)C2CCCN2C(=O)OCC(C)C)n1 (stereo not drawn),-2.47% (inactive)
19,O=C(NC(=S)NC1CCSC1=O)c1ccccc1F (stereo not drawn),-9.93% (inactive)
20,CN1CCN(/N=C2/C(=O)Nc3ccc([N+](=O)[O-])cc32)CC1,1.73% (inactive)
21,CCN(C(=O)CSc1cccc[n+]1[O-])c1ccccc1,1.91% (inactive)
22,COCCCn1c(SCc2cccc(OC)c2)nc2cc(OC)c(OC)cc2c1=N,12.2% (inactive)
23,CC(=O)Oc1cccc(N2C(=O)CC(Nc3ccc(N4CCOCC4)cc3)C2=O)c1 (stereo not drawn),-13.9% (inactive)

row,Compound,inhibition
1,C=CC(COCc1ccccc1)N(Cc1ccccc1)S(=O)(=O)c1ccccc1Br (stereo not drawn),0.84% (inactive)
2,O=C(NCc1ccncc1)C1CCN(C(=O)c2cccc(Cl)c2)CC1,-2.02% (inactive)
3,O=C(CNC(=O)Cc1ccccc1)NCC(=O)OCC(=O)c1ccccc1Cl,-8.44% (inactive)
4,CS(=O)(=O)N(CC(=O)N1CCCC1)Cc1ccccc1,3.45% (inactive)
5,CCOc1ccc(C2=CC(c3ccccc3)n3ncnc3N2)cc1 (stereo not drawn),42.2% (active)
6,C=CCNC(=O)COC(=O)c1ccccc1C(=O)N(C)C1CCCCC1,-6.21% (inactive)
7,FC(F)(F)C1CCCN(c2nsc3ccccc23)C1 (stereo not drawn),31% (active)
8,CC(C)CC(CO)N1CCN(C(=O)c2ccc(Cl)cc2Cl)CCC1=O (stereo not drawn),-4.88% (inactive)
9,COc1cccc(CC(=O)OCC(=O)NCc2ccc3c(c2)OCO3)c1,9.81% (inactive)
10,COCCCn1c(Cc2csc(Nc3cccc(Cl)c3)n2)nnc1SCC(=O)OC1CCCCC1,-7.45% (inactive)
11,O=C1C=C(c2ccc(Cl)cc2)C(=O)N1Nc1ccccc1,34.1% (active)
12,CC(=O)N1CCN(S(=O)(=O)c2cccc(C(=O)NC3CCC(C)CC3)c2)CC1 (stereo not drawn),-9.28% (inactive)
13,O=[N+]([O-])c1ccc(COc2ccccc2CN2CCOCC2)cc1,-0.03% (inactive)
14,COc1ccc(-c2nc3cc(C)ccn3c2NC2CCCCC2)cc1SC1CCCCC1,-6.71% (inactive) and 17.4% (inactive)
15,O=C(CN1C(=O)NC2(CCCCC2)C1=O)N1CCN(C(=O)c2cccs2)CC1,-8.73% (inactive)
16,CC1CC(C)CN(S(=O)(=O)c2cccc(C(=O)N3C(=O)c4cccc(N)c4C3=O)c2)C1 (stereo not drawn),30.1% (active)
17,CCCCCNC(=O)C(c1ccc(OC)cc1)n1c(=O)c(-c2ccccc2)nc2ccccc21 (stereo not drawn),-13.6% (inactive)
18,CCCCN(CCCC)CCCNC(=O)CN1C(=O)COc2ccc(S(=O)(=O)N3CCC(C)CC3)cc21,-2.68% (inactive)
19,O=C(O)CCC(=O)Nc1ccc(N2CCOCC2)cc1,-4.21% (inactive)
20,CC(=O)Nc1ccc(C=Cc2ccc([N+](=O)[O-])cc2)cc1,23.5% (active)
21,Oc1ccc2ccc3cccc[n+]3c2c1,23.5% (active)
22,O=[N+]([O-])c1ccc(C(S(=O)(=O)Cc2ccccc2)S(=O)(=O)Cc2ccccc2)cc1,-0.41% (inactive)
